Source: PubChem BioAssay
The source made the active and inactive calls.

What was measured:
[1] = biological target: Albumin (Bos taurus) (UniProt P02769); assay: bovine serum albumin binders on microarray, profiling panel, artefact control for SMM control protein annotation, biochemical, small-molecule microarray, Alexa647 label, 635/667 nm fluorescence (AID 1118); conditions: BSA-A647 binding, fluorescence 635 nm, higher = more signal;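 further: score merges 667 nm emission intensity and signal-to-noise per printed compound spot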
[2] = small-molecule microarray binders of probe aXIP, primary screen, biochemical, NeuroSMM set, 635/667 nm fluorescence (AID 1119); conditions: higher = more signal, called active from +8 up or from −8 down;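 further: probe is the protein aXip251-270 applied at 1 µg/mL to compound-printed slides; binding of probe to printed compounds measured as 667 nm fluorescence plus signal to noise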
[3] = small-molecule binders of probe aNOTCH3, primary screen, biochemical, small-molecule microarray, 635/667 nm fluorescence (AID 1120); conditions: higher = more signal;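 further: probe is a biotin-tagged antibody raised against NOTCH3 rather than NOTCH3 protein; score merges spot fluorescence near 667 nm with spot signal to noise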
[4] = small-molecule binders of probe aNOTCH2, primary screen, biochemical, small-molecule microarray, 635/667 nm fluorescence (AID 1121); conditions: higher = more signal;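 further: score merges feature fluorescence read at 667 nm with its signal to noise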
[5] = biological target: Carbonic anhydrase 2 (Homo sapiens) (UniProt P00918); assay: CAII small-molecule binders, profiling panel, biochemical, small-molecule microarray, Alexa647-labelled CAII (AID 1122); conditions: CAII-A647 binding fluorescence, higher = more signal
[6] = COS7 lysate on small-molecule microarray, probe aHis, 635 nm (AID 1123); conditions: COS7 cell lysate, fluorescence, higher = more signal;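 further: z-score combines 667nm fluorescence intensity with signal-to-noise per printed compound spot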
[7] = compound binding in COS7 lysate, probe aLAP1, primary screen, cell lysate, small-molecule microarray (AID 1124); conditions: probe aLAP1, fluorescence, higher = more signal;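 further: lysate comes from COS7 cells expressing LAP1 and is applied at 0.3 µg/mL; score merges spot fluorescence near 667 nm with signal-to-noise over triplicate slides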
[8] = system: Sam68 (KHDRBS1); assay: Sam68 small-molecule binders, primary screen, biochemical, small-molecule microarray, 635 nm fluorescence (AID 1125); conditions: small-molecule microarray binding, higher = more signal;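 further: score merges 667 nm channel intensity with signal to noise over triplicate slides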
[9] = system: Chordin-like protein 2 (CHRDL2); assay: CHRDL2 small-molecule binders, primary screen, biochemical, small-molecule microarray, 635 nm fluorescence (AID 1126); conditions: small-molecule microarray binding, fluorescence 635 nm; higher = more signal;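 further: printed compound slides probed with Chrdl2 protein at 4 µg/mL for 1 h at 4 C; score merges 667 nm emission intensity with signal to noise over three replicate slides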
[10] = biological target: Concanavalin-A (Canavalia ensiformis) (UniProt P02866); assay: ConA small-molecule binders, primary screen, artefact control for SMM control protein annotation, biochemical, small-molecule microarray, Alexa647 label, 635 nm (AID 1127); conditions: ConA-A647 binding fluorescence, higher = more signal;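 further: z combines 667 nm emission intensity with signal-to-noise across three replicate slides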
Concanavalin-A (Canavalia ensiformis), sequence (P02866 whole entry, looked up): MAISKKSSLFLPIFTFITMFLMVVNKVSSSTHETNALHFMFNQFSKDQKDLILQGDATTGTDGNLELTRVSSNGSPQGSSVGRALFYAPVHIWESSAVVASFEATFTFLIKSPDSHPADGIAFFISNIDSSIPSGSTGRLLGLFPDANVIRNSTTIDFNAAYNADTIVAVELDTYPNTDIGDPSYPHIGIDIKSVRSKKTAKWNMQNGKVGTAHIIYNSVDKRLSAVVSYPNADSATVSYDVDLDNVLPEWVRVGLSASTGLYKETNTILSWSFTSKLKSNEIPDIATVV

Albumin (Bos taurus), sequence (P02769 whole entry, looked up): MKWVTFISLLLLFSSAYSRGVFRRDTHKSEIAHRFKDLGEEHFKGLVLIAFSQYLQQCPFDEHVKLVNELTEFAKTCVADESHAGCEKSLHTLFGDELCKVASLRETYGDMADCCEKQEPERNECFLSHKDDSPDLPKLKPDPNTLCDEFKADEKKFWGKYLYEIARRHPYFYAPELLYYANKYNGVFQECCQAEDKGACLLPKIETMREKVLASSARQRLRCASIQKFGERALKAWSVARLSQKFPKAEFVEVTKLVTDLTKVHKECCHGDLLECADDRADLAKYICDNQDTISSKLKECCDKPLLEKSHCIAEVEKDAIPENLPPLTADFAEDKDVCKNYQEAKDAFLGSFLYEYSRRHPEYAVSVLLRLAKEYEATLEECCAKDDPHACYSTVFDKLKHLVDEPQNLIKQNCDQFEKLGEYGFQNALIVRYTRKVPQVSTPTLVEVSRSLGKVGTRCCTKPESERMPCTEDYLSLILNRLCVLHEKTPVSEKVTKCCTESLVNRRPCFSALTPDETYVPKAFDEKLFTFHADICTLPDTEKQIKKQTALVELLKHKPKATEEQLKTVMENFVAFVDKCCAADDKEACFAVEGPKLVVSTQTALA

Row | SMILES | composite z-score [1] | composite Z-score [2] | composite z-score [3] | composite z-score [4] | composite z-score [5] | composite z-score [6] | composite z-score [7] | composite z-score [8] | composite z-score [9] | composite z-score [10]
1 | C[C@]1(C(=O)NCCN2CCOCC2)c2ccccc2C(=O)N(Cc2cc(F)cc(C(F)(F)F)c2)[C@H]1c1ccc(CO)cc1 | 0.0744 | 0.0652 (inactive) | -0.159 | -0.0928 | 0.773 | 2.18 | 0.535 | 0.692 | -0.841 | 0.828
2 | CCCCC(=C=CC[C@H](O)c1ccc(OCCO)cc1)C[C@H](O)COCc1ccccc1 | -0.276 | 0.154 (inactive) | -0.163 | -0.164 | 0.7 | 1.19 | 0.271 | 0.549 | -0.371 | -0.434
3 | CCCCCN1CC=CC23O[C@@H]4/C=C\CCC(C)OC(=O)C4[C@H]2C(=O)N(CCCCCCO)[C@@H]3C1=O (stereo not given in full) | 0.548 | 0.928 (inactive) | -0.311 | -0.164 | 0.781 | 0.84 | 1.57 | 0.623 | -0.41 | -0.296
4 | CN1C(=O)C2C=CC(C(O)c3ccc(F)cc3)N(NC(=O)OC(C)(C)C)C2C1=O (stereo not given) | 0.854 | 0.134 (inactive) | 0.0155 | -0.0317 | 0.695 | 2.48 | 0.215 | 1.03 | -1.3 | 0.923
5 | CCCC=C(CCC)[C@@H](NS(=O)(=O)c1cccc2cccnc12)c1ccc(-c2ccccc2)cc1 | 0.723 | 0.339 (inactive) | 0.438 | -0.0581 | 0.666 | 2.88 | 0.0607 | 1.31 | -0.677 | 1.14
6 | COC(=O)C(CC#Cc1ccc2c(c1)[C@]1(C(=O)N2)[C@H](C(=O)Nc2nc3ccccc3s2)[C@H]2C(=O)O[C@H](c3ccccc3)[C@H](c3ccccc3)N2[C@@H]1c1ccc(OCCO)cc1)C(=O)OC | 0.942 | 0.0898 (inactive) | 0.178 | -0.0209 | 0.553 | 2.29 | 1.04 | 1.3 | 0.517 | 1.12
7 | COCC(=C=CC[C@H](O)c1cccc(OCCO)c1)C[C@H](O)COCc1ccccc1 | 0.484 | -0.141 (inactive) | 0.187 | 0.104 | 0.742 | 2.13 | 0.66 | 0.938 | -0.227 | -0.564
8 | COc1ccc([Si](C)(C)[C@H]2[C@H](CC(=O)N3CCC[C@H]3CO)O[C@@]3(C(=O)N(Cc4ccc(N5CCC5=O)cc4)c4ccccc43)[C@@H]2C)cc1 | 0.669 | 0.156 (inactive) | -0.0182 | -0.147 | 0.474 | 2.24 | 0.568 | 1.3 | 1.25 | 1.13
